This is part of a sample that, as a whole, favours compounds with a hit. Of some 83,000 tested, about 20% had one in any assay.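 For each line, cells grew in 96-well plates with the test compound present at a single concentration for 48 hours.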 A number with no mark means an inactive call. Active and inactive are the calls of the source. How the source made its calls: active means growth percent below 10; inactive means the rest.
Columns and labels:
Experiment in all cases: NCI-60 one-dose screen, 48 h (100 = growth as untreated, 0 = no growth, -100 = all killed)
[1] = test system: DU-145 prostate; details: 10 µM unless noted
[2] = test system: K-562 leukemia; details: 10 µM unless noted
[3] = test system: MALME-3M melanoma; details: 10 µM unless noted
[4] = test system: MDA-MB-231 breast; details: 10 µM unless noted
[5] = test system: RXF 393 renal; details: 10 µM unless noted
[6] = test system: SF-268 CNS; details: 10 µM unless noted
[7] = test system: SF-295 CNS; details: 10 µM unless noted
[8] = test system: SF-539 CNS; details: 10 µM unless noted
[9] = test system: UACC-257 melanoma; details: 10 µM unless noted
[10] = test system: M14 melanoma; details: 10 µM unless noted
[11] = test system: HCT-15 colon; details: 10 µM unless noted
[12] = test system: HT29 colon; details: 10 µM unless noted
[13] = test system: SNB-75 CNS; details: 10 µM unless noted
[14] = test system: SNB-19 CNS; details: 10 µM unless noted
[15] = test system: U251 CNS; details: 10 µM unless noted
[16] = test system: PC-3 prostate; details: 10 µM unless noted
[17] = test system: SK-MEL-5 melanoma; details: 10 µM unless noted
[18] = test system: UACC-62 melanoma; details: 10 µM unless noted
[19] = test system: SK-MEL-28 melanoma; details: 10 µM unless noted
[20] = test system: LOX IMVI melanoma; details: 10 µM

| Structure (SMILES) | growth [1] | growth [2] | growth [3] | growth [4] | growth [5] | growth [6] | growth [7] | growth [8] | growth [9] | growth [10] | growth [11] [%] | growth [12] | growth [13] | growth [14] | growth [15] | growth [16] [%] | growth [17] | growth [18] | growth [19] | growth [20] |
| --- | --- | --- | --- | --- | --- | --- | --- | --- | --- | --- | --- | --- | --- | --- | --- | --- | --- | --- | --- | --- |
| CCOC(=O)C1(C)CCCC1N (stereo not drawn) | 108% | 101% | 101% | 97% | 104% | 92.4% | 105% | 103% | 113% | 106% | 108 | 116% | 86.3% | 93.6% | 110% | 104 | 98% | 91.6% | 109% |  |
| NC(=S)N/N=C\c1nccc2c(C(F)(F)F)cccc12 | 12% | 5.11% (active) | -10.4% (active) | 49.1% | 16% | 5.75% (active) | 7.98% (active) | 0.339% (active) | -23.9% (active) | -26.7% (active) | 28.6 | 18.5% | 11.6% | 30.6% | 5.79% (active) | 18.6 | -41.5% (active) | -3.16% (active) | 26.6% | 4.01% (active) |
| CCCc1cc(=O)oc2c3c(c4c(c12)OC(C)(C)CC4)OC(C)[C@H](C)[C@@H]3O (stereo partly drawn) | 104% | 71.2% | 139% | 79.9% | 77.5% | 94.4% | 44.5% | 108% | 104% | 102% | 55.5 | 58.8% | 91.5% | 94.4% | 75.1% | 42.7 | 86.9% | 68.9% | 93.1% | 83.1% |
| O=C1/C(=C/c2ccccn2)CCc2ccccc21 | 103% | 7.2% (active) | 103% | 106% | 107% | 102% | 96.8% | 95.4% | 105% | 108% | 95.3 | 97.6% | 97.7% | 97% | 100% | 94.6 | 97.2% | 97.5% | 111% | 86.5% |
| CCOC(=O)c1c(C)[nH]c2ccc(O)cc12 | 106% | 101% | 103% | 96.7% | 109% | 97.7% | 111% | 98.1% | 92.9% | 101% | 109 | 96.3% | 100% | 101% | 97.3% | 93.2 | 101% |  | 120% | 97.1% |
| Cc1cc(C(=O)c2ccc(Cl)cc2)ccc1O | 98.2% | 112% | 112% | 94.3% | 75.7% | 92.5% | 90.3% | 93% | 115% | 89.2% | 112 | 99.1% | 96% | 116% | 101% |  | 95.3% | 89.8% | 105% | 99.3% |
| O=[N+]([O-])CC(O)c1ccccc1 (stereo not drawn) | 109% | 99.4% | 122% | 87.6% | 112% | 100% | 113% | 103% | 88.7% | 97.6% | 96.6 | 113% | 91.6% | 101% | 98.7% | 94.9 | 103% | 99.1% | 108% | 84.5% |
| COC(=O)Nc1nc2ccc(C3(c4ccc(F)cc4)OCCO3)cc2[nH]1 | 12.2% | 9.31% (active) | 31.1% | 30.3% | 0.251% (active) | 50.5% | 4.04% (active) | -13.9% (active) | 45.5% | 23.3% | 25.9 | 0.785% (active) | 10.3% | 89.1% | 13.9% | 14.8 | 21.2% | 53.3% | 48.1% | 45.2% |
| O=C(NNc1ccccc1)OCc1ccccc1 | 69.1% | 3.91% (active) | 121% | 74.4% | 119% | 63% | 58% | 97.1% | 92.4% | 17.6% | 73 | 97.7% | 114% | 97.5% | 80.4% | 54.1 | 101% | 28.1% | 105% | 20.8% |
| S=C=Nc1ccc(N2CCOCC2)cc1 | 108% | 89.6% | 82.3% | 97.3% | 72.2% | 99.9% | 84.8% | 89.5% | 88.7% | 93% | 90.5 | 86.3% | 66.4% | 91.8% | 97.6% | 90.1 | 98.2% | 82.1% | 92.5% | 92.4% |
| CN=C(N)N/N=C(\c1ccccc1)c1ccc(Br)cc1 | -9.2% (active) | -6.02% (active) | 25.9% | -9.39% (active) | -0.626% (active) | 11.9% | -46% (active) | -19.2% (active) | 47.2% | -13.1% (active) | 12.4 | -7.67% (active) | 9.3% (active) | 62.2% | -9.13% (active) | 12.6 | -36.7% (active) | 33.8% | 48% | 0.411% (active) |
| COc1cc(/C=C/c2ccnc3ccccc23)cc(OC)c1OC | 64.4% | 8.29% (active) | 40.3% | 47.1% | 22.1% | 48.2% | 32.4% | 46.1% | 58.7% | 13.3% | 32.5 | 11.8% | -3.85% (active) |  | 33.2% | 56.1 | 3.09% (active) | 38.2% | 34% | 26.1% |
| CC(C)(C)c1ccc(O)c(-c2ccccc2)c1 | 115% | 105% | 130% | 120% | 112% | 105% | 126% | 108% | 90.1% | 121% | 102 | 107% |  | 121% | 96.3% | 95.2 | 116% | 103% | 119% | 103% |
| O=[N+]([O-])c1ccc([I+]c2ccccc2)cc1 | -10.5% (active) | 9.29% (active) | -0.265% (active) | 35.4% | 57.8% | -69.7% (active) | 77.9% | 1.87% (active) | 29.7% | -36.6% (active) | 62.1 | -55.8% (active) |  | -70.9% (active) | -97.1% (active) | 62.3 | -29.5% (active) | -17.6% (active) | -76.8% (active) | -81.9% (active) |
| S=C(SSC(=S)N1CCOCC1)N1CCOCC1 | 109% | 56.2% | 101% | 104% | 102% | 101% | 107% | 96.4% | 64% | 55.5% | 91.2 |  | 104% | 111% | 58.1% | 77.6 | 73.2% | 68.7% | 106% | 78.9% |
